The source of these data is PubChem BioAssay AID588342 (National Center for Advancing Translational Sciences (NCATS), 2011).

Out of some 360,000 compounds screened, about 25,000 (6.9%) were called active. Not shown: some 9% with an inconclusive outcome. This is one part of a sample in which actives are shown more often than they occur. Values without a mark were called inactive. The call rests on the fitted dose curve; in most records, active means well fitted inhibition curve with a large enough effect; inconclusive means small, poorly fitted or top-dose-only effect; inactive means flat fitted curve, though single readings scatter.

Luciferin 4-monooxygenase (Photinus pyralis), sequence (P08659 whole entry, looked up): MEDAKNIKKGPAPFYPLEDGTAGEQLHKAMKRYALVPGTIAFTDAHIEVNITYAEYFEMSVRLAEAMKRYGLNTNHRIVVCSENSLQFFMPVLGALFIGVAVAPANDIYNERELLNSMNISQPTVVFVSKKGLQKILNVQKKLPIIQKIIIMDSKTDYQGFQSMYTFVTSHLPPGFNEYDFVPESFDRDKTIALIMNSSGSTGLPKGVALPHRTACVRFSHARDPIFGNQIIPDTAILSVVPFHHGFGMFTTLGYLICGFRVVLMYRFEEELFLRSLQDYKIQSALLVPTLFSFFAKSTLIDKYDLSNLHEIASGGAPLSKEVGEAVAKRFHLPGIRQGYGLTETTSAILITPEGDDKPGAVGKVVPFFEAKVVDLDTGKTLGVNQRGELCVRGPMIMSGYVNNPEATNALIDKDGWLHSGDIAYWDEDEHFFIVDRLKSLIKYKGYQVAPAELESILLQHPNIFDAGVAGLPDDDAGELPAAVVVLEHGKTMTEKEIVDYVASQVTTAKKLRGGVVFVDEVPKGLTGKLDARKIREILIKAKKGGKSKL

The target in the assay is Luciferin 4-monooxygenase (Photinus pyralis) (UniProt P08659). In words: qHTS profiling assay for firefly luciferase inhibitor/activator using purifed enzyme and Km concentrations of substrates (counterscreen for miR-21 project). Further: nearly all actives have a fitted effect of over 55% in size.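 On activity change, negative = inhibition: plate controls were vehicle for no effect and reference inhibitor for full effect.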 The settings on record: purified FLuc, luminescence inhibition; series mostly up to 57.5 µM; activity change, negative = inhibition: at the top concentration. The text has this:
MLPCN Grant: 1 R21 NS059478-01 (miR-21 grant) Assay Provider: NCGC NCGC Assay Overview: Firefly (Photinus pyralis) luciferase is one of the most commonly used transcriptional reporters for a number of reasons. It is considered one of the more dynamically responsive reporters -that is, responsive to changes in reporter transcription - as it requires no post-translational modifications and is enzymatically active directly after protein synthesis (Wood, 1998). Additionally, the half-life of the luciferase protein is short relative to other reporter-gene products (Wood, 1995). Whereas reporters with long half-lives potentially allow for increased signal due to accumulation of reporter-gene product, once accumulated in the cell, dynamic changes in reporter-gene expression may be difficult to detect(Fan and Wood, 2007; Almond et al., 2004). It has been shown that wild-type P. pyralis luciferase has a half-life of approximately […] hours in mammalian cells (Thompson et al., 1991). Firefly luciferase reporter-gene assays are also generally considered one of the most sensitive assay types (Wood, 1995; Wood, 1998). Although light produced in a bioluminescence reaction is of lower intensity than that produced during fluorescence emission, this is offset by little to no background light inherent to luminescent assays. Thus the luciferase reporter can be expressed at much lower levels than fluorescent proteins while still providing robust signal. # However, it was initially observed, in 1991, by Thompson et al., that compounds that resemble the substrates of firefly luciferase (FLuc) can act as competitive inhibitors of the enzyme, and that these compounds, upon interaction with luciferase in the cell, can actually stabilize the protein and increase its half-life. Accumulated intracellular FLuc protein can be measured as an increase in luminescence signal, upon addition of detection reagents (which contain high concentrations of FLuc substrates) commonly used in high-throughput screening. In cell-based reporter gene assays that use FLuc as the reporter gene to quantitate the potential influence of a given compound against the target biology, this apparent increase in luminescence can mistakenly be interpreted as identification of a compound that is active against the target of interest. This is the case for the miR-21 FLuc reporter gene assay used to identify inhibitors of the miR-21 pathway (PubChem AID 2289) - compounds of interest will inhibit miR-21 biogenesis/expression or activity, and are identified by causing an increase in luminescence, due to increased FLuc translation. However, FLuc inhibitory compounds that stabilize the FLuc protein will give an identical read-out, making it difficult to distinguish compounds that are active against the target from those active against FLuc. Previous profiling work to determine the prevalence of compounds that affect FLuc enzymatic activity (PubChem AID 411) identified that ~3% of the MLSMR library (then at ~72K) inhibited FLuc. […] Since the MLSMR had grown to ~350K compounds, and since it was expected that a significant percentage of compounds found active in the miR-21 FLuc assay would be FLuc inhibitors, the library was screened for activity against FLuc using a biochemical assay of purified FLuc and KM concentrations of FLuc substrates (D-luciferin and ATP).
NCGC Assay Protocol Summary: Reagents: 50mM Tris acetate, pH 7.5; 10mM Mg acetate; 10uM D-luciferin (Sigma #L9504); 10uM ATP; 0.01% Tween-20; 0.05% BSA; 10nM P. pyralis luciferase (Sigma #L9506) Control compounds used were two known firefly luciferase inhibitors (compounds (2) and (5) in Auld et al., 2010), and DMSO. […]
In the case of `COC(=O)c1cccc(Cn2nnc3sc4c(c3c2=O)CCC(C(C)(C)C)C4)c1` (stereo unspecified), the “activity change, negative = inhibition” value was 6.43%. For the compound `Cc1ccc(NS(=O)(=O)c2ccc3c(c2)CC(=O)N3)cc1Cl`, the “activity change, negative = inhibition” value is -14.3%. On to `CC1Cc2cc(S(=O)(=O)CCC(=O)NCc3ccc(Cl)cc3)ccc2N1C(=O)C1CC1` (stereo unspecified), for which the “activity change, negative = inhibition” value was -4.82%. Turning to `Cc1ccc(S(=O)(=O)CC(=O)Nc2nnc(C)s2)cc1`, the “activity change, negative = inhibition” value is 0.491%. Take `CC(=O)N1CCN(c2ccccc2NC(=S)NC(=O)c2cc3ccccc3o2)CC1`: the “activity change, negative = inhibition” value is 2.35%.

Regarding `Cc1sc2ncn(CC(=O)N3CCN(c4ccc(F)cc4)CC3)c(=O)c2c1S(=O)(=O)N1CCN(c2ncccn2)CC1`, the “activity change, negative = inhibition” value was -11.7%. For the compound `CCc1cccc(NC(=O)COC(=O)c2cc(=O)c3ccccc3o2)c1`, the “activity change, negative = inhibition” value is -8.14%. For the compound `COc1cccc(COc2ccc(N(C)S(=O)(=O)c3ccccc3)cc2)c1`, the “activity change, negative = inhibition” value is 2.39%. Turning to `Cc1ccccc1C(=O)N1CCC(C(=O)Nc2ccc(S(=O)(=O)N(C)C(C)C)cc2)CC1`, the “activity change, negative = inhibition” value was -2.3%. `CSCCC(NC(=O)c1ccco1)C(=O)OCC(=O)Nc1ncc(Cl)c(C)c1Cl` (stereo unspecified): the “activity change, negative = inhibition” value is 3.55%.

With `COc1ccccc1C(=O)Nc1ccc(C)c(S(=O)(=O)N2CCCCC2)c1`, the “activity change, negative = inhibition” value was -15.8%.

As to `NS(=O)(=O)c1ccc2nc(NC(=O)COc3ccccc3)sc2c1`, the “activity change, negative = inhibition” value is 0.17%. As for `Cc1cc(-c2n[nH]c(=S)n2-c2ccc(C)c(C)c2)no1`, the “activity change, negative = inhibition” value is -1.9%. With `O=C(Nc1cc(C(F)(F)F)ccc1Cl)c1cc2nc3c(c(C(F)(F)F)n2n1)CCCC3`, the Potency is 2.69 µM (active). With `O=C(CNS(=O)(=O)c1ccc2ccccc2c1)Nc1ccc(F)c(F)c1F`, the “activity change, negative = inhibition” value is -0.997%. In the case of `CCOc1ccc(CCNC(=O)c2c(C)oc3ncn(C)c(=O)c23)cc1`, the “activity change, negative = inhibition” value is -15.7%. Consider `CCCNc1ncnc2c1c(-c1ccccc1)cn2-c1ccc(OCC)cc1`, for which the “activity change, negative = inhibition” value is -5.23%. `CN1CCN(Cc2c(C(=O)N3CCc4ccccc4C3)nc3ccc(Cl)cn23)CC1`: the “activity change, negative = inhibition” value was 0.908%. With `COc1ccc(NC(=O)CN2C(=O)CSC2=O)cc1`, the “activity change, negative = inhibition” value is -17.3%. Turning to `Cc1ccc(NC(=O)Nc2ccc3oc(C)nc3c2)cc1`, the Potency is 1.2 µM (active). On to `CCOc1cc(C(=O)NCCc2csc3nc(-c4ccc(C)cc4)nn23)cc(OCC)c1OCC`, for which the “activity change, negative = inhibition” value is 6.07%. Consider `O=S(=O)(c1ccc(C2CCCCC2)cc1)N1CCN(c2ccc(Cl)c(Cl)c2)CC1`, for which the “activity change, negative = inhibition” value is -0.965%.

Take `CC(=O)N1CCN(C(=O)Nc2cccc(C(F)(F)F)c2)CC1`: the “activity change, negative = inhibition” value is -0.34%.

`CC(C)(C)C(=O)OCc1nc(-c2ccc(O)c(O)c2)cs1`: the Potency was 4.26 µM (active). Take `CCCN1CCc2nc(N3CCN(C)CC3)ncc2C1`: the “activity change, negative = inhibition” value is -5.04%. The same measure, in the same setting: the result for `O=C(CSC(=S)N1CCOCC1)c1cc(Br)cc(Br)c1O` reads -14.9%. Consider `COc1ccc(NC(=O)CCc2nnc3n(CC(C)C)c(=O)c4ccccc4n23)cc1OC`, for which the “activity change, negative = inhibition” value is 1.45%.

For `O=C(NCc1cccc(CNC(=O)Nc2cccc(O)c2)c1)Nc1cccc(O)c1`, the “activity change, negative = inhibition” value is -18.1%.

Consider `COc1ccc(CCNC(=O)CCCCn2c(=O)c3ccccc3n(Cc3ccccc3)c2=O)cc1OC`, for which the “activity change, negative = inhibition” value is 1.96%. Still for that read-out and setting: under `O=C(Cn1cc(/C=N/NC(=O)c2cccc(C(F)(F)F)c2)c2ccccc21)Nc1ccc(F)cc1` stands 0.0534%; under `O=C(Nc1ccnc(-c2ccncc2)n1)c1cccs1`, -1.5%. As for `COCCN(C(=O)C(C)C)c1nnc(-c2ccc(C(C)(C)C)cc2)s1`, the Potency is 15.1 µM (active). On to `Cc1nn2c(=O)cc(COC(=O)c3ccccc3NC(=O)COc3ccccc3C)nc2s1`, for which the “activity change, negative = inhibition” value was -6.91%. For the compound `CC(=O)c1ccc(N2CCN(CC(=O)Nc3ccccc3N3CCOCC3)CC2)cc1`, the “activity change, negative = inhibition” value is -9.52%.

As to `Cc1cccc(CSc2nc3ccncc3n2CC(=O)N(C)C2CCCCC2)c1`, the “activity change, negative = inhibition” value was -10.8%. As for `COc1ccc(N=C(C)c2sc3ccccc3c2O)cc1`, the Potency is 0.601 µM (active). On to `O=C(Nc1cccnc1)c1cccc(S(=O)(=O)N2CCCC2)c1`, for which the “activity change, negative = inhibition” value is -2.12%. `Cc1ccnc(NC(=O)c2ccc(NC(=O)c3ccco3)cc2)c1`: the Potency was 10.7 µM (active). Same read-out and setting: the result for `Cc1cc(CN(C)C(=O)c2cc(COc3ccc(C)c(C)c3)on2)n[nH]1` reads 2.39 µM (active).

As to `O=C1c2ccccc2NC(c2ccc(-c3cccc(Cl)c3)o2)N1O` (stereo unspecified), the Potency was 10.7 µM (active).

For `COc1ccc(Cl)cc1NC(=O)CSc1nc(=O)[nH]c2c1CCCC2`, the “activity change, negative = inhibition” value was -11.4%. Take `O=C(COC(=O)c1cc(=O)[nH]c2ccccc12)NCc1cccc(Cl)c1`: the “activity change, negative = inhibition” value is 2.01%. For the compound `Cc1cccc(CSc2nnc(C)c(=O)n2N)c1`, the “activity change, negative = inhibition” value is 5.06%. Turning to `NS(=O)(=O)c1cc(C(=O)OCC(=O)NNC(=O)c2ccccc2)ccc1Cl`, the “activity change, negative = inhibition” value is 2.64%.

In the case of `CCOc1ccc(C(=O)Nc2cccc(SC)c2)cc1`, the Potency is 6.01 µM (active). Turning to `COc1cccc(N(C(=O)c2snc(C(N)=O)c2N)C(C(=O)NCC2CCCO2)c2c[nH]c3ccccc23)c1` (stereo unspecified), the “activity change, negative = inhibition” value is -2.39%. In the case of `Cn1nccc1NC(=O)CC(CC(=O)O)c1ccccc1` (stereo unspecified), the “activity change, negative = inhibition” value is -0.627%.

Turning to `Cc1ccccc1C(=O)Nc1sc2c(c1C(=O)N1CCC(C)CC1)CCCC2`, the “activity change, negative = inhibition” value is -1.02%. Consider `COc1ccccc1CNC(=O)C1CCN(S(C)(=O)=O)CC1`, for which the “activity change, negative = inhibition” value was 2.3%. On to `CCc1c(C)sc(NC(=O)c2ccc(Br)o2)c1C(=O)OC`, for which the “activity change, negative = inhibition” value is -14.9%.

For the compound `CCOC(=O)c1csc(NC(=O)Nc2cccc(OC)c2)n1`, the “activity change, negative = inhibition” value was -6.53%.

Take `Cc1cc(-c2nc(C)c(-c3nnc(SCC(=O)Nc4ccccc4)n3C)s2)no1`: the “activity change, negative = inhibition” value is -1.89%. As to `CSc1ccccc1C(=O)Nc1cccc(C(C)=O)c1`, the “activity change, negative = inhibition” value is 1.57%. On to `O=C(CCN1c2ccccc2Sc2ccccc21)Nc1ccccc1`, for which the “activity change, negative = inhibition” value was -1.69%. For the compound `Clc1ccc(-n2nnnc2-c2cnc(-c3ccccn3)nc2-c2cccs2)cc1`, the “activity change, negative = inhibition” value was -13.4%. Take `COc1ccc2sc(-c3ccc(N(C)C)cc3)c(C#CCO)c2c1`: the Potency is 8.49 µM (active).
